Values joined by “and” are separate entries in the source; they are usually repeats but may differ in a detail not shown here. Equal entries are not always repeated. The panel holds about 83,000 compounds, 20% with a hit somewhere; the sample as a whole holds those more often.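 In brief: 96-well plates, 48 h treatment, single concentration, percent growth endpoint.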 Active and inactive are the calls of the source. The calls were made as follows: active = growth percent below 10; inactive = the rest.
test system: UACC-62 melanoma; assay: NCI-60 one-dose screen, 48 h (100 = growth as untreated, 0 = no growth, -100 = all killed); settings: 10 µM unless noted

SMILES	growth
Oc1ccc(/C=C/c2cc(O)cc3c2C(c2cc(O)cc(O)c2)C(c2ccc(O)c(O)c2)O3)cc1 (stereo not drawn)	-57.3% [100 µM] (active) and -23.7% [100 µM] (active)
NC1=NN(c2ccccc2)C2(c3ccncc3C(=O)O)C1C(N)=NN2c1ccccc1 (stereo not drawn)	67.3% [100 µM] (inactive) and 18.3% [100 µM] (inactive)
CC(=O)OC(=C(C#N)C#N)c1nccnc1C(C)=O	96.4% [20 µM] (inactive) and -99.5% [20 µM] (active)
CC(C)(C)c1cc(C2COC(=O)COCC(=O)OCCOCCOCCO2)cc(C(C)(C)C)c1O (stereo not drawn)	-51.5% [100 µM] (active) and -100% [100 µM] (active)
O=C(O)c1cnccc1-c1cc(=O)[nH]n1-c1ccccc1	17.3% [100 µM] (inactive) and 7.35% [100 µM] (active)
Cc1cc(N2CCCC2)c([N+](=O)[O-])cc1[N+](=O)[O-]	64.5% [100 µM] (inactive) and 32.1% [100 µM] (inactive)
O=C1c2c(O)ccc(O)c2C(=O)c2c(NCCNC(=O)C(O)C(O)C(O)C(O)CO)ccc(NCCNC(=O)C(O)C(O)C(O)C(O)CO)c21 (stereo not drawn)	-100% [100 µM] (active)
CC(=O)OCC1=C(C)C[C@H]([C@@H](COC(C)=O)C2CCC3C4C[C@H]5O[C@]56CC=CC(=O)[C@]6(C)C4CC[C@@]32C)OC1=O (stereo partly drawn)	-91% [50 µM] (active) and -99.6% [50 µM] (active)
CCOC(=O)/C(C#N)=C(/NNc1ccccc1)c1ccncc1C(=O)O	61.3% [100 µM] (inactive) and 11.4% [100 µM] (inactive)
O=C(CCc1ccccc1)On1c(-c2ccccc2)nc2ccccc2c1=S	-68.8% [100 µM] (active) and -83.7% [100 µM] (active)
Cc1cc2c3c(nc4ccccc42)C(=O)c2cccnc2-c3n1	-89.9% [100 µM] (active) and -100% [100 µM] (active)
COc1ccc(CC2c3cc(OC)c(OC)c(OC)c3CC[N+]2(C)C)cc1Oc1ccc(CC2c3cc4c(c(OC)c3CCN2C)OCO4)cc1 (stereo not drawn)	80% [100 µM] (inactive) and 8.64% [100 µM] (active)
N#Cc1c(SCc2ccccc2)nc(-c2ccccc2)[nH]c1=S	-44.7% [100 µM] (active) and 1.92% [100 µM] (active)
CC(=O)O[C@@H]1C[C@@]2(C)[C@@H]3CC=C4[C@@H](C[C@H](O)C(=O)C4(C)C)[C@]3(C)C(=O)C[C@]2(C)[C@H]1[C@@](C)(O)C(=O)/C=C/C(C)(C)OC(C)=O	-64.4% [100 µM] (active) and -99.7% [100 µM] (active)
CC(C)=CCC/C(C)=C/CC/C(C)=C/CSc1ccc(Cl)cc1C(=O)O	-72.3% [100 µM] (active) and 10.4% [100 µM] (inactive)
CC#CC#C/C=C1/C=CC2(CCCCO2)O1 (stereo not drawn)	63.2% [100 µM] (inactive) and 4.56% [100 µM] (active)
COc1c2c(c(OC)c3c1c(=O)c1ccccc1n3C)OCO2	-0.25% [100 µM] (active)
CC(=O)c1cc2c(s1)C(=O)c1scc(C(C)=O)c1C2=O	-37.8% [100 µM] (active) and -81.8% [100 µM] (active)
Nc1cc2c3c(cccc3c1)C(=O)N(c1ccc(OCCN3CCCCC3)cc1)C2=O	-67.3% [100 µM] (active) and -100% [100 µM] (active)

SMILES	growth
C#CCn1c2c(c3ccccc3c1=O)C(=O)c1ccccc1-2	16% [100 µM] (inactive) and -100% [100 µM] (active)
O=c1c2ncn(C3CCCCO3)c2n(-c2ccccc2)c(=S)n1-c1ccccc1 (stereo not drawn)	18.7% [100 µM] (inactive) and 4.84% [100 µM] (active)
CN(C)CCNc1ccc(NCC[N+](C)(C)Cc2ccc([N+](=O)[O-])cc2)c2c1C(=O)c1c(O)ccc(O)c1C2=O	24.1% [100 µM] (inactive) and 0.198% [100 µM] (active)
CC1(C)CCCC(C)(C2CCC3(C)C2C(O)CC2C4(C)CCC(O)C(C)(C)C4C(O)CC23C)O1 (stereo not drawn)	-76.6% [100 µM] (active) and -83.9% [100 µM] (active)
CCCCCCCCCCCCCC1=C(O)C(=O)C(CC2=C(O)C(=O)C(CCCCCCCCCCCCC)=C(O)C2=O)=C(O)C1=O	9.52% [100 µM] (active) and -61.7% [100 µM] (active)
Cc1c2c(c(O)c3c(O)cccc13)C(=O)C1(O)C(O)=C(C(=O)NCNc3ccc(C(N)=O)cn3)C(=O)C(N(C)C)C1C2 (stereo not drawn)	-54.4% [100 µM] (active) and -74.8% [100 µM] (active)
CC#CC#C/C=C1\C=CC2(OC=CC2OC(C)=O)O1 (stereo not drawn)	-87% [100 µM] (active) and -100% [100 µM] (active)
CC1=CCC2C3(C)CCC2(C(C)C)C1C3 (stereo not drawn) (tested in a mixture with another compound)	17.4% [100 µM] (inactive) and 0.443% [100 µM] (active)
N#Cc1cnn2c1n[n+]([O-])c1ccc(Cl)cc12	-91.7% [100 µM] (active) and -100% [100 µM] (active)
CCOC(=O)C1(C#N)C(=O)c2cc[n+](CC[n+]3ccc4c(c3)C(=O)C(C#N)(C(=O)OCC)C4=O)cc2C1=O (stereo not drawn)	66.6% [100 µM] (inactive) and 29.5% [100 µM] (inactive)
CCC/C(Cl)=N\OC(=O)Nc1ccc(F)cc1	-93.4% [100 µM] (active) and -100% [100 µM] (active)
COc1cc(Nc2ccc3c(c2)CCC3)nc(OC)n1	42.1% [100 µM] (inactive) and 2.26% [100 µM] (active)
CC(=O)OC(C)c1cc2c(s1)C(=O)c1ccsc1C2=O (stereo not drawn)	-64.5% [100 µM] (active) and -100% [100 µM] (active)
CCCn1c2c(c3ccccc3c1=O)C(=O)c1ccccc1-2	63.1% [100 µM] (inactive) and 8.48% [100 µM] (active)
CCCC(=O)Oc1c2ccsc2c(OC(=O)CCC)c2ccsc12	-75.3% [100 µM] (active) and -100% [100 µM] (active)
CC(=O)c1cc2c(s1)C(=O)c1ccsc1C2=O	-54.1% [100 µM] (active) and -98.1% [100 µM] (active)
CC(C)(C)O/N=C/c1cc(NC(=S)c2ccsc2)ccc1Cl	-90.7% [100 µM] (active) and -85.1% [100 µM] (active)
CCCCOC(=O)C1CN2C(=NC1(C(F)(F)F)C(F)(F)F)Sc1ccccc12 (stereo not drawn)	4.45% [100 µM] (active) and 54.9% [100 µM] (inactive)
CCOC(=O)c1nc2cc(C(F)(F)F)ccc2nc1Nc1ccc(F)cc1	33.3% [100 µM] (inactive) and -17.1% [100 µM] (active)
